Drawing on PubChem BioAssay (EPA / NIEHS), this text covers AC50 and outcome for 15 compounds.

Inconclusive results are not listed. Active and inactive are the calls of the source. The calls were made as follows, unless noted: active = hit-call score of the fitted dose curve at least 0.9, where 1 is the maximum; inactive = score below 0.9.

Test [1] is described as follows: CCTE_Deisenroth_5AR_NBTE_donor: CCTE's 5alpha-reductase NanoBRET Target Engagement Assay […], Deisenroth Lab (AID 2284319). Particulars: actives raise or lower the signal. The procedure, abridged:
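In this secondary endpoint, donor luminescence from SRD5A2-NanoLuc in transfected HEK293T flags artifacts. Test chemical (10 nM - 29.9 uM) is present five hours, tracer the last two; mock-tracer wells run plate-matched; data fitted bidirectionally against DMSO.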
(In general: Bioluminescence resonance energy transfer reports proximity on the nanometre scale.)

A short description of test [2]: CCTE_Deisenroth_5AR_NBTE_acceptor: CCTE's 5alpha-reductase NanoBRET Target Engagement Assay - Autofluorescence Screen, Deisenroth Lab (AID 2284321). The settings on record: actives raise or lower the signal. The procedure, abridged: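 Acceptor-channel fluorescence flags artifacts, with excitation fixed at 460 nm. Nominal 100 uM chemical samples were read in triplicate runs, and signal changes were fitted in both directions relative to DMSO.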

A further test relates to SRD5A2 (gene 6716). Kind of test: CCTE_Deisenroth_5AR_NBTE_ratio: CCTE's 5alpha-reductase NanoBRET Target Engagement Assay - Ratio, Deisenroth Lab (AID 2284322). Particulars: actives raise or lower the signal. The method in brief:
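Reverse-transfect HEK293T with pNLF1-C-SRD5A2, express 20 h. Pre-incubate cells with chemical 3 h (8-point series, 10 nM - 29.9 uM, duplicate). Add testosterone tracer, 2 h more. Add substrate/inhibitor, read donor and acceptor emission.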

The test system of a further test is SERPINA7 (gene 6906). Kind of test: CCTE_GLTED_hTBG: CCTE's human Thyroxine-binding Globulin (TBG) Inhibition Assay, Great Lakes Toxicology and Ecology Division (GLTED) Lab (AID 2284343; active = hit-call score of the fitted dose curve at least 0.9, where 1 is the maximum;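 also: active chemicals lower fluorescence versus DMSO baseline by displacing probe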). The method in brief:
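Cell-free binding assay in which human TBG is incubated with test chemical for 2 hours and displacement of the fluorescent probe ANSA is read at 380 nm excitation/475 nm emission. Activity is fitted against DMSO as the negative control.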

The subject of a further test is IYD (gene 389434). The test is described as follows: CCTE_GLTED_hIYD: CCTE's human Iodotyrosine Deiodinase (xIYD) Inhibition Assay, Great Lakes Toxicology and Ecology Division (GLTED) Lab (AID 2284317; active = hit-call score of the fitted dose curve at least 0.9, where 1 is the maximum;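 also: cell-free human IYD enzyme made in baculovirus insect cells; iodide freed from monoiodotyrosine measured by cerium arsenite color change at 420 nm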). The method in brief:
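Human IYD expressed in a baculovirus-insect cell system was incubated 3 h with monoiodotyrosine and test chemical. Released iodide, separated on Dowex columns, was quantified by the Sandell-Kolthoff reaction at 420 nm; plates were normalized to MNT and DMSO/NaOH controls.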

A short description of test [3]: TAMU_PeakParms_SingleDonor1434_Asystole: Texas A&M University (TAMU) 1.5-hr Human Induced Pluripotent Stem Cell (iPSC)-derived Cardiomyocytes Calcium (Ca+2) Flux Assay for Cardiotoxicity: Asystole (quiescence of beating) (AID 2284328; active = hit-call score of the fitted dose curve at least 0.9, where 1 is the maximum). The method in brief:
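Average Ca2+-flux peak frequency (beats/s) was recorded in single-donor iPSC-derived cardiomyocytes after 90 min exposure (0.2–100 uM final, 0.5% DMSO). Asystole POD set as EC95 against DMSO, no preprocessing.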

Test [4] relates to Brachyury (BRA) Protein Expression, Deisenroth Lab, TBXT (gene 6862). The test is described as follows: CCTE_Deisenroth_DEVTOX-GLR_legacy_Bra: (Legacy) CCTE's DevTox GLR-Endo Assay Evaluation of Brachyury (BRA) Protein Expression, Deisenroth Lab (AID 2284329). The method in brief:
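Human pluripotent RUES2-GLR line was exposed twice during 48 h differentiation to a 10-point series, 1 nM - 200 uM. Fraction of Bra-positive cells was scored by imaging against pluripotent baseline and fitted after 0.2% DMSO subtraction.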

Test [5] can be described thus: CCTE_Deisenroth_DEVTOX-GLR_legacy_CellCount: (Legacy) Viability Assessment in CCTE's DevTox GLR-Endo Assay, Deisenroth Lab (AID 2284331). Particulars: actives raise or lower the signal. The method in brief: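 Seed RUES2-GLR 24 h; differentiate 48 h, dosing at 0 and 24 h; fix, stain nuclei; image 5 fields/well; count nuclei. Conc. 1 nM - 200 uM, single technical replicate, n=4 experiments; bidirectional fit vs 0.2% DMSO.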

Test [6] deals with SRY-box transcription factor 17 (SOX17) Protein Expression, Deisenroth Lab, SOX17 (gene 64321). The test is described as follows: CCTE_Deisenroth_DEVTOX-GLR_legacy_Sox17: (Legacy) CCTE's DevTox GLR-Endo Assay Evaluation of SRY-box transcription factor 17 (SOX17) Protein Expression, Deisenroth Lab (AID 2284341). The settings on record: actives raise or lower the signal. The procedure, abridged: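 Using the RUES2-GLR line, compounds are tested as 10-point series during 48-h defined-media differentiation. Sox17 reporter fluorescence per cell determines positivity; endpoint is percentage positive, analysed bidirectionally versus DMSO baseline.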

Test [7] relates to SRY-box transcription factor 2 (SOX2) Protein Expression, Deisenroth Lab, SOX2 (gene 6657). The test is described as follows: CCTE_Deisenroth_DEVTOX-GLR_legacy_Sox2: (Legacy) CCTE's DevTox GLR-Endo Assay Evaluation of SRY-box transcription factor 2 (SOX2) Protein Expression, Deisenroth Lab (AID 2284346). The procedure, abridged: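 hPSC RUES2-GLR, 384-well; 24 h seed → 48 h endoderm differentiation, 2 doses q24h, 1 nM–200 uM. Fix, nuclear dye, 5 fields/well. Sox2+ cells/cell count; cell positive if >5x BMAD over endoderm ctrl; gain direction vs DMSO.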

The term AC50 denotes the midpoint of the concentration-response curve, whichever way the signal moves. Turning to `Cc1cc(S(=O)(=O)O)ccc1N=Nc1c(O)ccc2ccccc12`, the AC50 in test [1] was 18.3 µM (active); in the test on SRD5A2 (gene 6716) it was 25 µM (active). Besides, the call in test [2] was inactive.
For `Nc1ccccc1[N+](=O)[O-]`, the result in [1] and in [2] was inactive. For the same compound, in the test with SRD5A2 (gene 6716), the half-maximal activity concentration (AC50) was 50 µM (active).
In the case of `OCc1cccc(Oc2ccccc2)c1`, the AC50 in the test with SERPINA7 (gene 6906) is 27.4 µM (active).
As for `C=C[Si]1(C)O[Si](C)(C=C)O[Si](C)(C=C)O[Si](C)(C=C)O1` (configuration not stated), the compound was called inactive with SERPINA7 (gene 6906).
For the compound `CC(C)CCCCCCCCCCCCCCC(=O)O`, the AC50 in the test with IYD (gene 389434) is 40.8 µM (active); in the test with SERPINA7 (gene 6906), 5.3 µM (active).
For `[O-]n1ccccc1=S.[O-]n1ccccc1=S.[Zn+2]`, the compound was classed as inactive (in test [1]; in test [2]; with SRD5A2 (gene 6716)).
`CCCCC(CC)COC(=O)c1ccc(O)cc1` (configuration not stated): the AC50 in the test on IYD (gene 389434) is 44.3 µM (active); in the test with SERPINA7 (gene 6906), 5.72 µM (active).
Turning to `O=C(CC(=O)c1ccccc1)c1ccccc1`, the AC50 in the test with SERPINA7 (gene 6906) is 8.66 µM (active).
In the case of `Nc1ccc2cc(S(=O)(=O)O)cc(O)c2c1N=Nc1ccccc1C(F)(F)F`, in the test on IYD (gene 389434), the AC50 is 100 µM (active).
With `COc1ccc(N=Nc2cc(C)c(N=Nc3ccc(S(=O)(=O)O)cc3)cc2OC)cc1`, the call with IYD (gene 389434) was inactive. Further, the AC50 is 50 µM (active) in [1], 40.6 µM (active) in [2], 87 µM (active) in the test on SRD5A2 (gene 6716) and 35.5 µM (active) in the test on SERPINA7 (gene 6906).
With `CCCCCCCCc1ccc(S(=O)(=O)O)cc1`, the concentration at half-maximal activity (AC50) in the test with IYD (gene 389434) is 100 µM (active).
On to `CC(C)NCC(O)COc1ccc(CC(N)=O)cc1` (configuration not stated), for which the outcome in test [3] was inactive.
`CCCCCCCC(=O)OCC(O)CO` (configuration not stated): the result (in [1]; in test [2]; in the test on SRD5A2 (gene 6716)) was inactive.
Regarding `CS(=O)(=O)OCCCCOS(C)(=O)=O`, the outcome in [4] was inactive. The AC50 in test [5] was 14.6 µM (active); in test [6], 47.3 µM (active); in test [7], 77 µM (active).
`COc1ccccc1N=Nc1c(S(=O)(=O)O)cc2cc(S(=O)(=O)O)cc(NC(C)=O)c2c1O`: in the test with IYD (gene 389434), the AC50 was 94.8 µM (active).
